Screens: PubChem, several laboratories
Hits are enriched below; roughly 0.44% of the tested compounds scored in any of these assays.
YopH inh: inhibitors of Yersinia enterocolitica YopH tyrosine phosphatase; 140,000 compounds, 0.16% hits; inhibition, % (concentration not given with the values); fluorescence Ex485/Em525; AID 898; in the data active = inhibition above about 50%
RmlC RmlD mix: RmlC/RmlD inhibition, mixture screen; RmlC/RmlD coupled enzyme inhibition, 384-well mixture HTS; inhibition, % at 5.5 µM; 110,000 compounds, 0.39% hits; AID 1532; in the data active = inhibition above about 30%, passing the limit was not always enough
RmlCD artifact: RmlC/RmlD fluorescence artifact, counter-screen; shares compounds with RmlC RmlD mix; RmlC/RmlD assay fluorescence artifact counter-screen; calls only; 360 compounds, 96% hits; call rule not given here;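 note: compound alone with no enzyme and no substrates present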
Hits are given with their value; - = inactive; . = no result given; + = active, no number.

SMILES | YopH inh | RmlC RmlD mix | RmlCD artifact
Cc1ccc(N2C(N)=C(C#N)C(c3cccnc3)C3=C2CCCC3=O)cc1 (centres undefined) | - | . | .
Cc1csc(NC(=O)c2cc3c(C)nn(Cc4ccccc4Cl)c3s2)n1 | - | . | .
CCOC(=O)CC(=O)CSc1nc(C)cc(C)c1C#N | - | 110 | +
Cc1ccc(NC(=O)CN2C(=O)NC(Cc3c[nH]c4ccccc34)C2=O)cc1S(=O)(=O)N1CCCCC1 (centres undefined) | - | . | .
CSCC(=O)NS(=O)(=O)c1ccc(C)cc1 | - | - | .
O=C(N/N=C/c1ccc(F)c(F)c1)c1cc2c(s1)-c1ccccc1CC2 | - | - | .
COCCCn1c(=N)c(C(=O)NCc2ccc3c(c2)OCO3)cc2c(=O)n3ccccc3nc21 | - | - | .
CC(=O)Nc1ccc(S(=O)(=O)NCC(=O)OC(C)c2ccccc2Cl)cc1 (centres undefined) | - | . | .
COc1ccc2cc3cc(C(=O)NCCCN4CCOCC4)oc3nc2c1 | - | 43 | +
O=C1CC(N(O)c2ccccc2)C(=O)N1c1cc(Cl)cc(Cl)c1 (centres undefined) | - | - | .
Cc1oc2c(CN3CCOCC3)c(O)ccc2c(=O)c1-c1ccccc1 | - | 39 | +
CC(C)Cn1c(-c2ccc(C#N)cc2)nc2c1c(=O)[nH]c(=O)n2CC(C)C | - | 32 | +
Cc1cc(=O)n2ccccc2c1C#N | - | 104 | +
c1ccc(-c2cnc(-c3cccnc3)o2)cc1 | - | - | .
CCOC(=O)C[C@H]1c2cc(F)ccc2S(=O)(=O)N1Cc1ccc(OC)cc1 | . | - | .
O=C(NCCN1CCOCC1)c1ccc2c(c1)N(Cc1ccccc1)CCS2 | - | - | .
COc1ccc(Cc2c3cc(OC)c(OC)cc3cc[n+]2C)cc1OC | . | - | .
Cc1oc2c(CN3CCCC3)c(O)ccc2c(=O)c1Oc1ccccc1Br | - | 64 | +
COCCNC(=O)c1c(N)n(Cc2ccco2)c2nc3ccccc3nc12 | - | - | .
Cc1nc(NC(=O)c2ccccc2)sc1C1(C)CC(c2ccc(OC(F)(F)F)cc2)=NO1 (centres undefined) | . | - | .
CCOC(=O)CN(C)C(=O)C1CCCN1C(=O)OC(C)(C)C (centres undefined) | . | - | .
CCC(C)/C=C(C)/C=C/C1=CC2=C(Cl)C(=O)C(C)(OC(C)=O)C(=O)C2=CO1 (centres undefined) | . | 33 | +
CC(C)CCn1c(N2CCc3ccccc3C2)nc2c1c(=O)[nH]c(=O)n2C | . | - | .
Nc1c(S(=O)(=O)c2cccs2)c2nc3ccccc3nc2n1Cc1cccs1 | - | - | .
CNC(=O)COC(=O)c1cc(-c2ccco2)nc2ccccc12 | . | . | +
COc1ccc(-c2cc(C(F)(F)F)n3nc(N)nc3n2)cc1 | - | 75.3 | +
O=C(c1ccccc1)c1ccncc1 | - | - | .
O=c1c2ccccc2nc(N2CCCC2)n1-c1ccccc1 | - | - | .
